# USP17 inh = human USP17-like deubiquitinase inhibition | A8MUK1 | purified USP17, Ub-rhodamine cleavage fluorescence, 3 h | 47,000 tested, 6.5% active | AID 1645855 | inhibition, % at 50 µM
# OTUD3 block = blocks human OTUD3 ubiquitin-rhodamine cleavage; purified OTUD3, Ub-rhodamine fluorescence, 2 h; inhibition, % at 25 µM; 47,000 tested, 0.7% active
# USP28 block = human USP28 deubiquitinase inhibition | purified USP28, Ub-rhodamine cleavage fluorescence, 30 min | 47,000 tested, 3% active | AID 1645857 | Q96RU2 | inhibition, % at 25 µM
# USP30 inh = inhibitors of human USP30 deubiquitinase. purified USP30, Ub-rhodamine cleavage fluorescence. inhibition, % at 25 µM. Q70CQ3. AID 1645860. 47,000 tested, 5.3% active
# Target sequence (Q70CQ3 whole entry, looked up): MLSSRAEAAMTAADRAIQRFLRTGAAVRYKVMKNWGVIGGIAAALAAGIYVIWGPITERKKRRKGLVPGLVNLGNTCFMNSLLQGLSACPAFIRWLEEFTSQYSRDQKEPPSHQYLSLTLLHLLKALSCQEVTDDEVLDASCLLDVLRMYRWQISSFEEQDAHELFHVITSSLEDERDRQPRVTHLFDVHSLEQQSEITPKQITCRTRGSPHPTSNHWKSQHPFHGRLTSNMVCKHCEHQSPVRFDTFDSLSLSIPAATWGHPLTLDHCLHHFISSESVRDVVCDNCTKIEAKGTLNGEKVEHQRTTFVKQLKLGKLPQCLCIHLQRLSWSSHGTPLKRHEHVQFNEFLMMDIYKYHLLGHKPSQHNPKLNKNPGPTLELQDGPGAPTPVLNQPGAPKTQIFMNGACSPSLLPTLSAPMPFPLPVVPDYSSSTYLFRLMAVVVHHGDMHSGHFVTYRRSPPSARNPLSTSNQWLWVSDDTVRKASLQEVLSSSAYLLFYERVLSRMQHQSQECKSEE
# The depositor's hits bear a star; . = not tested or not shown. Hits are enriched below; roughly 11% of the tested compounds scored in any of these assays. No stated cut-off is given here; in the data, active means inhibition above about 30%; inactive means the rest.
SMILES,USP17 inh,OTUD3 block,USP28 block,USP30 inh
Cc1ccc(NC(=O)c2ccc3nn(CC(=O)Nc4ccc(C)cc4C)c(=O)n3c2)cc1,-18,-13,-19,-50
N#Cc1ccc(C(=O)Nc2ccc([C@H]3OCC(=O)N[C@@H]3CO)cc2)cc1,33*,-8,0,35*
CN1CCN(c2ncc3c(=O)n(Cc4cccnc4)ccc3n2)CC1,0,0,-7,-1
CCc1cccc(C)c1NC(=O)Cn1c(C(C)NC(=O)c2ccc(C)cc2)nc2ccccc21 (stereo not drawn),61*,24,40*,54*
COc1ccc(S(=O)(=O)NCC(C)(C)SCc2ccc(F)cc2)cc1,21,6,8,31*
COc1ccccc1CNC(=O)CCC(=O)Nc1ccc2nc(N3CCN(C)CC3)cc(C)c2c1,-8,-1,-1,-22
CN1CC(=O)N(C2CCNC2)Cc2c(NC3Cc4ccccc4C3)ncnc21 (stereo not drawn),50*,1,20,12
Cc1ccc(CNC(=O)c2ccc(C)c(N3CCCC3=O)c2)cc1,-18,5,4,14
O=C(Nc1cccc(-c2nc3cnccc3o2)c1)c1ccc(Br)o1,25,21,3,31*
COC(=O)c1c(OC)cc2c(c1C)Oc1c(Cl)c(O)c(Cl)c(C)c1C(=O)O2,16,7,21,30*
COc1ccc(-c2cc(-c3nnc4n3CCCCC4)n(-c3ccccc3)n2)cc1,15,8,60*,28
CC(C)C[C@H](NC(=O)C1CCC(CNC(=O)Cn2c(=O)[nH]c3ccccc3c2=O)CC1)C(=O)O (stereo partly drawn),.,7,3,17
O=C(CCSc1nnnn1-c1ccccc1)Nc1cc(C(F)(F)F)ccc1Cl,40*,-7,1,8
Cc1ccccc1-c1nc(NC(=O)COc2ccc(F)cc2)no1,4,2,6,36*
CC(=O)N1[C@@H](c2ccccc2)C[C@@]2(C)[C@@H](O)[C@@H](O)CCC[C@@H]12,10,2,.,.
COc1ccc(-c2cc(C(=O)NC3CCCc4ccccc43)[nH]n2)cc1 (stereo not drawn),.,8,28,25
O=C1NCc2ccccc2CC12CCCN(Cc1ccc(O)cc1)C2 (stereo not drawn),6,4,0,5
CC(Oc1ccccc1F)C(=O)Nc1nc2c(s1)CCCC2 (stereo not drawn),-20,-2,17,-7
Cc1cccc(CNC(=O)C2CCCN(c3cnc4nccnc4c3)C2)c1 (stereo not drawn),-128,-94,-110,-436
O=C1c2ccccc2S(=O)(=O)N1Cc1ccc2nsnc2c1,4,7,35*,23
COc1cccc(OC)c1C(=O)Nc1cccc(N2CCCCC2=O)c1,-1,-1,-2,-6
Cc1cc(=O)n(CC(=O)Nc2ccc(C)c(C)c2)c(N2CCCC2)n1,10,-1,6,35*
CCC1=C(c2ccc(C)cc2)S(=O)(=O)NC1=NCC(=O)NC1CCCCCC1,-8,-14,-12,-15
COc1cccc(C(=O)N2c3ncnn3C(c3ccccc3)CC2c2ccccc2)c1 (stereo not drawn),4,0,-1,24
O=C(Cn1c(=O)c2ccccc2n(CC(=O)Nc2ccc(Br)cc2)c1=O)NCc1ccco1,31*,15,15,21
SMILES,USP17 inh,OTUD3 block,USP28 block,USP30 inh
CS(=O)(=O)N(CC(=O)Nc1ccc(S(=O)(=O)N2CCCC2)cc1)c1ccc(Cl)cc1,0,-2,-8,0
O=C(COc1ccc(Cl)cc1Cl)Nc1ccc2[nH]c(=O)[nH]c2c1,35*,7,47*,66*
CCCc1nc(C2CN(C(=O)Cc3csc(C)n3)CCO2)n[nH]1 (stereo not drawn),-11,-4,-7,-14
O=C1N[C@@H](Cc2ccccc2)C(=O)N2[C@H]3Nc4ccccc4[C@@]3([C@]34C[C@H]5C(=O)N[C@@H](Cc6ccccc6)C(=O)N5[C@H]3Nc3ccccc34)C[C@@H]12,53*,7,22,49*
Cc1ccccc1OCCSc1nc2ccccc2n1CC(=O)NC1CC1,31*,5,7,50*
CCn1c(=O)c(C(=O)N2CCN(CC(C)C)CC2)nc2cccnc21,-7,5,-6,-25
O=C(Nc1sc2c(c1C(=O)NCc1cccnc1)CCCC2)c1csnn1,49*,16,38*,11
COc1cc(Cl)c(C)cc1NC(=O)Cn1c(=O)n(CC(=O)NCc2ccco2)c(=O)c2ccccc21,50*,40*,39*,28
